For 76 compounds, inhibition results are on record in PubChem BioAssay AID652115 (Broad Institute, 2013).

As usually defined, the inhibition is the change of the read-out against control, counted positive when it falls.

The campaign covered roughly 330,000 compounds. About 3,800 (1.2%) were called active. The list comes from a sample in which actives are over-represented; it also holds similar structures and randomly drawn compounds. Unmarked numbers belong to inactive results. Rule as the data show it: active = inhibition above about 15%; inconclusive = no clear call, values can overlap the other calls; inactive = below that.

The target of this assay is NAD-dependent protein deacylase sirtuin-5, mitochondrial (Homo sapiens) (UniProt Q9NXA8). As to the kind of experiment: SIRT5 desuccinylase inhibitors, primary screen, biochemical, fluorescence imaging, single point, set 5 (AID 652115). Particulars: Purified SirT5, succinyl-peptide AMC, trypsin-coupled fluorescence; at 15 µM; active compounds read high.
NAD-dependent protein deacylase sirtuin-5, mitochondrial (Homo sapiens), sequence (Q9NXA8 whole entry, looked up): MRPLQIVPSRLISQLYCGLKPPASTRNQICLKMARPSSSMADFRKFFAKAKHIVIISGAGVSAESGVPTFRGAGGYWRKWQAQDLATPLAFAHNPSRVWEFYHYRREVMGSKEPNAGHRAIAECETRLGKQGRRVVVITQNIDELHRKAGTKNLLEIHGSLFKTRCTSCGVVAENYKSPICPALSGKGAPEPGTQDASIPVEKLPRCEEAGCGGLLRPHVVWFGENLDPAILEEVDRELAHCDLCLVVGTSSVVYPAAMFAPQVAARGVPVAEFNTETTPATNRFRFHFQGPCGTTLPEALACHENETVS
In the case of `CCc1cccc(NC(=O)O[C@H]2[C@H](OC(=O)Nc3ccccc3-c3ccccc3)[C@H](OC(=O)Nc3ccccc3-c3ccccc3)[C@@H](OC)O[C@@H]2CO)c1`, the inhibition was 17.1% (active).

As to `Cc1cccc(-c2ccc([C@H]3[C@H](CO)N4CCCCN(S(=O)(=O)c5cn(C)cn5)C[C@@H]34)cc2)c1`, the inhibition is -2.31%.

In the case of `Cc1ccc(S(=O)(=O)N(C)C[C@@H]2Oc3ccc(N(C)C)cc3C(=O)N([C@@H](C)CO)C[C@H]2C)cc1`, the inhibition is -7.63%.

As to `N#C[C@H]1[C@H](c2ccc(-c3cccc(F)c3)cc2)[C@@H](CO)N1C(=O)NC1CCCC1`, the inhibition was 3.71%.

`Cc1cc2cc(CN(Cc3cccs3)Cc3nnnn3CC3CCCO3)c(=O)[nH]c2cc1C` (stereo unspecified): the inhibition was -2.28%.

As for `N#CC(C#N)=CN=c1ccn(Cc2ccc(Cl)cc2Cl)cc1`, the inhibition was 16.1% (active).

With `CC(C)NC(=O)N(C)C[C@H]1Oc2ncc(-c3ccc(C(=O)N(C)C)cc3)cc2C(=O)N([C@H](C)CO)C[C@H]1C`, the inhibition is -4.27%.

Regarding `C[C@@H]1CN([C@@H](C)CO)C(=O)c2cc(-c3ccc(C#N)cc3)cnc2O[C@@H]1CN(C)Cc1cccnc1`, the inhibition was -2.7%.

With `C[C@@H]1CN([C@@H](C)CO)S(=O)(=O)c2ccc(/C=C/c3ccccc3)cc2O[C@@H]1CN(C)C(=O)Nc1cc(F)ccc1F`, the inhibition is 21.7% (active).

`CCCC#Cc1cnc2c(c1)C(=O)N([C@H](C)CO)C[C@H](C)[C@@H](CN(C)C(=O)c1cccnc1)O2`: the inhibition was -3.74%.

Take `O=S(=O)(c1ccccc1F)N1[C@@H]2CNC[C@H]1C2c1ccc(-c2cncnc2)cc1` (stereo partly specified): the inhibition was -2.66%.

For `C[C@@H]1CN([C@H](C)CO)C(=O)c2cc(NS(=O)(=O)c3cccs3)ccc2O[C@@H]1CN(C)Cc1ccc(C(F)(F)F)cc1`, the inhibition is 2.33%.

Take `O=C(C[C@H]1CC[C@@H](NC(=O)Cc2cccnc2)[C@H](CO)O1)Nc1ccc(-c2ccccc2)cc1`: the inhibition was 4.12%.

In the case of `O=C(C[C@@H]1CC[C@H](NC(=O)C2CCOCC2)[C@@H](CO)O1)Nc1ccccc1`, the inhibition was -0.611%.

As for `C=CCC1=C/C(=C\c2c(N)n3nc(CC(=O)N4CCOCC4)sc3nc2=O)C=C(OC)C1=O`, the inhibition is 31.6% (active).

Take `O=S1(=O)CC(N2CCN(CCO)CC2)CN1Cc1cn(Cc2ccc(Cl)cc2)nn1` (stereo unspecified): the inhibition is 32.8% (active).

Take `C[C@H](CO)N1C[C@H](C)[C@@H](CN(C)S(=O)(=O)c2ccc(F)cc2)Oc2cc(C3=CCCC3)ccc2S1(=O)=O`: the inhibition was -0.634%.

Consider `O=C(CN1CCOCC1)N[C@@H]1CC[C@@H](CCNC(=O)C2CCCCC2)O[C@@H]1CO`, for which the inhibition was 7.91%.

On to `COc1ccc(S(=O)(=O)Nc2cccc3c2O[C@@H](CN(C)Cc2ccc(-c4ccccc4)cc2)[C@H](C)CN([C@H](C)CO)C3=O)cc1`, for which the inhibition was 19.6% (active).

Turning to `CC(C)NC(=O)N(C)C[C@@H]1Oc2c(NC(=O)c3cnccn3)cccc2C(=O)N([C@@H](C)CO)C[C@@H]1C`, the inhibition was -2.42%.

With `OC[C@H]1[C@H](c2ccc(-c3cccnc3)cc2)[C@H]2CN(Cc3ccccn3)CCCCN21`, the inhibition was 15.6% (active).

With `O=S(=O)(Cc1ccccc1)c1nc2ccccc2n1Cc1ccccn1`, the inhibition was 21.7% (active).

For the compound `CC(Oc1ccccc1F)C(=O)NN` (stereo unspecified), the inhibition is 5.06%.

Turning to `O=C(C[C@H]1CC[C@H]2[C@@H](COC[C@@H](O)CN2Cc2ccccc2F)O1)NCc1ccccc1F`, the inhibition was 3.18%.

With `C[C@H](CO)N1C[C@H](C)[C@H](CN(C)Cc2ccc3c(c2)OCO3)OCCCC[C@H](C)Oc2ccc(NC(=O)c3ccccc3)cc2C1=O`, the inhibition was 3.6%.

For the compound `Cc1cc(C)cc(C(=O)NC2C(=O)N3C(C(=O)O)=C(CSc4nnc(C)s4)CSC23)c1` (stereo unspecified), the inhibition was -0.622%.

With `O=C(O)C(c1ccccc1)N1C(=O)/C(=C\c2ccc(-c3cccc(Cl)c3)o2)SC1=S` (stereo unspecified), the inhibition was 43.9% (active).

For `O=S(=O)(NC1CC1)c1ccc2c3c(cccc13)CC2`, the inhibition is -2.65%.

For `C[C@@H]1CN([C@@H](C)CO)C(=O)c2cc(-c3cncnc3)cnc2O[C@H]1CN(C)Cc1cncnc1`, the inhibition is 4.33%.

As for `Cc1ccc(SCCC(=O)Nc2cc(C)on2)cc1`, the inhibition was -2.48%.

With `C[C@@H]1CN([C@@H](C)CO)C(=O)Cc2cc(NC(=O)Nc3cccc4ccccc34)ccc2O[C@H]1CN(C)CC1CCCCC1`, the inhibition is -4.93%.

For `C=CCOc1cccc(C2C(C(=O)c3ccc(C)o3)=C(O)C(=O)N2c2nnc(C)s2)c1` (stereo unspecified), the inhibition was -0.578%.

Take `C[C@@H]1CCCCO[C@@H](CN(C)Cc2ccc3c(c2)OCO3)[C@@H](C)CN([C@@H](C)CO)C(=O)c2cc(NC(=O)Nc3ccccc3)ccc2O1`: the inhibition is 0.341%.

Consider `C/C=C/c1ccc2c(c1)O[C@H](CN(C)C)[C@H](C)CN([C@H](C)CO)S2(=O)=O`, for which the inhibition was -0.588%.

Turning to `Cc1cc(C=O)c(C)n1-c1ccc(NC2CCCCC2)c([N+](=O)[O-])c1`, the inhibition was 2.63%.

Regarding `CC(=O)Nc1ccc(CNc2nc(NCCN(C)C)nc3cc(-c4ccccc4)sc23)cc1`, the inhibition was 2.52%.

Regarding `C[C@H]1CN([C@@H](C)CO)C(=O)Cc2cc(NS(=O)(=O)c3ccccc3)ccc2O[C@H]1CN(C)Cc1ccc(C(=O)Nc2ccccc2N)cc1`, the inhibition was 18.7% (active).

For `CO[C@H]1CN(C)C(=O)c2ccc(NS(=O)(=O)c3cn(C)cn3)cc2OC[C@@H](C)N(CC2CC2)C[C@H]1C`, the inhibition was 10.4%.

`O=C(C[C@@H]1CC[C@@H]2[C@H](COC[C@H](O)CN2S(=O)(=O)c2ccc(Oc3ccccc3)cc2)O1)NCCN1CCCCC1`: the inhibition was -3.74%.

With `O=S(=O)(c1ccc(F)cc1)N1CC[C@@H]2[C@@H](CO)Nc3ccc(-c4ccccc4F)cc3[C@@H]21`, the inhibition is 7.3%.

With `OC[C@@H]1CN(Cc2cccs2)C[C@H](n2cnc3c(Nc4ccccc4)ncnc32)O1`, the inhibition was 19.4% (active).

As for `CN1C(=O)c2cc(NC(=O)Cc3cccs3)ccc2OC[C@@H]2O[C@@H](CC(=O)N[C@@H]3CCN(Cc4ccccc4)C3)CC[C@H]21`, the inhibition is -2.4%.

Take `CCOC(=O)Cc1ncccc1C(=O)Nc1ccc(OC(F)(F)F)cc1`: the inhibition was -0.166%.

As to `C[C@H](CO)N1C[C@H](C)[C@H](CN(C)Cc2ccc(C(F)(F)F)cc2)Oc2ccc(NS(C)(=O)=O)cc2C1=O`, the inhibition was 21.5% (active).

Consider `C[C@H](O)C#Cc1cnc2c(c1)C(=O)N([C@@H](C)CO)C[C@H](C)[C@@H](CN(C)C(=O)c1ccccc1)O2`, for which the inhibition was -1.59%.

Take `CC(=O)N1[C@@H](CO)[C@@H](c2ccc(C3=CCCC3)cc2)C12CN(C(=O)C1CC1)C2`: the inhibition is 3.6%.

As to `CCCNC(=S)N1CCC(NC(=O)c2ccc(OC)cc2)CC1`, the inhibition is 2.19%.

Regarding `CN(C)C(=O)[C@@H]1[C@@H](CO)[C@@H]2Cn3c(ccc(-c4ccccc4)c3=O)[C@@H]2N1CCC(F)(F)F`, the inhibition is 0.07%.

Consider `C[C@H](CO)N1C[C@H](C)[C@@H](CN(C)C)Oc2c(NC(=O)Nc3ccc(F)cc3)cccc2C1=O`, for which the inhibition was -3.52%.

Regarding `Cc1nnc(NC(=O)c2ccc3nccnc3c2)s1`, the inhibition is 16.3% (active).

For the compound `COc1ccccc1CN1[C@H](CO)[C@H](c2ccccc2)C12CN(C(=O)c1ccccn1)C2`, the inhibition was -0.913%.

With `COc1ccc(C#Cc2ccc3c(c2)[C@]2(C(=O)N3)[C@H](c3ccccc3OCCO)N3[C@H](c4ccccc4)[C@H](c4ccccc4)OC(=O)[C@H]3[C@@H]2C(=O)N2CCCCCCC2)cc1`, the inhibition was 0.608%.

For the compound `O=C(COC(=O)c1cccnc1Cl)NC12CC3CC(CC(C3)C1)C2`, the inhibition is 0.076%.

As for `Cc1cccnc1NC(=O)Cn1c(=O)oc2ccccc21`, the inhibition was -0.084%.

On to `CN1c2ccc(-c3ccccc3F)cc2[C@H]2[C@H](CCN2C(=O)Cc2ccccn2)[C@H]1CO`, for which the inhibition is 2.91%.

For the compound `O=C(NCC[C@@H]1CC[C@@H](NS(=O)(=O)c2cccc(F)c2)[C@H](CO)O1)C1CC1`, the inhibition is -0.786%.

Turning to `C[C@H](CO)N1C[C@H](C)[C@H](CN(C)CC2CCCCC2)OCCCC[C@H](C)Oc2ccc(NC(=O)c3ccncc3)cc2C1=O`, the inhibition was 2.1%.

For `O=C(NCCc1ccc(F)cc1)c1n[nH]c2ccccc12`, the inhibition was 9.38%.

In the case of `COCCN1C(=O)N[C@@H](c2ccccc2)C(C(=O)OC)=C1C`, the inhibition was -1.66%.

Consider `CC(C)(C)OC(=O)N[C@H](C(=O)OC(C)(C)C)c1ccc(Br)cc1`, for which the inhibition is 0.762%.

With `CCCNC(=O)Nc1ccc2c(c1)OC[C@H](C)N(C(=O)C1CCC1)C[C@H](C)[C@@H](OC)CN(C)C2=O`, the inhibition is -2.08%.

On to `COc1ccc(NC(=O)Nc2ccc3c(c2)C(=O)N([C@@H](C)CO)C[C@@H](C)[C@@H](CN(C)C(=O)CCCN(C)C)OCCCC[C@@H](C)O3)cc1`, for which the inhibition was -2.34%.

For `C[C@H](CO)N1C[C@H](C)[C@H](CN(C)C(=O)c2ccccn2)Oc2ncc(-c3ccccc3F)cc2C1=O`, the inhibition was 0.464%.

For `C[C@H]1CN([C@@H](C)CO)C(=O)c2cccc(NC(=O)Nc3ccccc3)c2O[C@H]1CN(C)S(=O)(=O)c1ccc(F)cc1`, the inhibition is -1.45%.

For `Cc1cc([N+](=O)[O-])ccc1NC1CCCC1`, the inhibition is 21.2% (active).

As for `CCOc1ccccc1Nc1ccc(C(=O)O)cc1[N+](=O)[O-]`, the inhibition is -0.287%.

As for `Cc1ccc(N2CC(C(=O)Nc3ccc(S(=O)(=O)N4CCCC4)cc3)CC2=O)cc1C` (stereo unspecified), the inhibition is -0.84%.

`CCOC(=O)c1c(NC(=S)Nc2ccccc2C)sc2c1CCC2`: the inhibition was 22.8% (active).

With `C[C@@H]1CN([C@H](C)CO)C(=O)Cc2cc(NC(=O)Nc3ccc(F)cc3)ccc2O[C@@H]1CN(C)Cc1ccc2c(c1)OCO2`, the inhibition was 32.7% (active).

Consider `C[C@H](CO)N1C[C@H](C)[C@@H](CN(C)Cc2ccc(C(=O)O)cc2)Oc2ccc(NC(=O)Cn3cnnn3)cc2CC1=O`, for which the inhibition is 0.832%.

Turning to `COCC#Cc1ccc2c(c1)O[C@@H](CN(C)S(C)(=O)=O)[C@H](C)CN([C@H](C)CO)S2(=O)=O`, the inhibition is -0.381%.

For `C/C(=N\Nc1nncc2ccccc12)c1ccc(Cl)c([N+](=O)[O-])c1`, the inhibition is 2.12%.

As to `Cc1ccccc1S(=O)(=O)N[C@H]1CC[C@H](CCn2cc(-c3ccc(F)cc3)nn2)O[C@H]1CO`, the inhibition was -0.59%.

For the compound `O=C([C@H]1[C@H](CO)[C@H]2Cn3c(ccc(C4=CCCCC4)c3=O)[C@@H]1N2)N1CCCCC1`, the inhibition is -11.2%.

As to `CCCNC(=O)N[C@@H]1C=C[C@H](CC(=O)NC2CCC2)O[C@H]1CO`, the inhibition is -0.778%.

Consider `C[C@H]1CN([C@@H](C)CO)C(=O)c2cc(-c3cccc(F)c3)cnc2O[C@@H]1CN(C)C(=O)c1ccccn1`, for which the inhibition is 0.073%.
